# PrP UTR inh – suppresses PrP 5' UTR mRNA reporter expression; cell-based PrP 5' UTR mRNA reporter, plate reader; inhibition, % (concentration not given with the values); hit rate 0.35% among 340,000; AID 488862; in the data active = inhibition above about 52%; note: 0 = median of the neutral control wells
# FadD28 binding – blocks FadD28 binding to the bisubstrate probe. fluorescence polarization. inhibition, % at 12.5 µM. hit rate 0.22% among 360,000; in the data active = inhibition above about 8.5%, passing the limit was not always enough
# PrPC TRFRET – cell surface PrPC inhibition, primary TR-FRET screen; TR-FRET read-out; inhibition, % at 13.8 µM; hit rate 0.43% among 370,000; AID 720596; in the data active = inhibition above about 24%; note: 0% = median of the test wells and 100% = reference compound wells
# Rv3671c inh – inhibitors of M. tuberculosis serine protease Rv3671c; P9WHR9; inhibition, % at 5.96 µM; hit rate 0.048% among 320,000; AID 2606; in the data active = inhibition above about 38%;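 note: extracellular domain of Rv3671c used as enzyme; 0% = enzyme with DMSO and 100% = no enzyme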
# SSB-PriA inh – K. pneumoniae PriA-SSBct interaction inhibition. hit rate 0.6% among 430,000. AlphaScreen SSBct-PriA binding, biotinylated peptide. AID 1272365. inhibition, % at 33 µM; in the data active = inhibition mostly above about 37%, no sharp cut-off; inactive = mostly below about 20%;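 note: plate controls were negative control peptide for no effect and reference peptide for full effect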
# UGM FP inh – Mtb UDP-galactopyranose mutase inhibition | P9WIQ1 | purified UGM, fluorescence polarization probe displacement | inhibition, % at 10 µM | hit rate 0.06% among 320,000; in the data active = inhibition above about 10%, passing the limit was not always enough
# Target sequence (P9WIQ1 whole entry, looked up): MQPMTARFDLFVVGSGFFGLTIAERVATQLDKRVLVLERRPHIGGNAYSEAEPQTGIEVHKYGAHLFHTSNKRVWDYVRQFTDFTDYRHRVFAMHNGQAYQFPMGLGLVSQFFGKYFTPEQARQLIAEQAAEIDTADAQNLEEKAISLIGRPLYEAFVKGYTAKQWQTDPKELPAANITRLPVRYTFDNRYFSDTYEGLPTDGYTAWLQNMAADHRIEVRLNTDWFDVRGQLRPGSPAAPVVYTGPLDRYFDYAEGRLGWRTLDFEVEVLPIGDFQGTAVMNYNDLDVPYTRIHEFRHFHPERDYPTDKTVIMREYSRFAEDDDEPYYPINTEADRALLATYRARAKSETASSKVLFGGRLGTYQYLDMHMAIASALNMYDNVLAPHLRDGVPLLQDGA
# * = called active by the depositor; i = inactive; . = no result given. Shown are actives, neighbours in structure and some others; about 1.2% of the full set was active somewhere.
SMILES,PrP UTR inh,FadD28 binding,PrPC TRFRET,Rv3671c inh,SSB-PriA inh,UGM FP inh
CCOc1ccccc1NC(=O)NCc1nccc(N2CCCC2)n1,.,.,.,.,-11,.
Cc1ccc2sc(N(CCN(C)C)C(=O)c3ccc4c(c3)OCCO4)nc2c1C,.,.,.,.,40*,.
O=C(CN(c1ccc(F)cc1)S(=O)(=O)c1ccc2c(c1)OCCO2)NCc1cccnc1,-24,1,0,-1,52*,-1
CCN(CC)CCN1C(=O)C(=O)C(=C(O)c2ccc(OC)c(OC)c2)C1c1ccccn1 (centres undefined),.,.,.,.,30,.
CN(c1ccccc1)S(=O)(=O)c1ccc(C(=O)Nc2nc(-c3ccccn3)cs2)cc1,.,.,.,.,52*,.
COc1cc2nc(N3CCNCC3)nc(N)c2cc1OC,-21,-3,4,-3,46*,-3
OCCN(Cc1cccnc1)Cc1ccccn1,2,-1,0,.,42*,.
O=S(=O)(NCC1(c2cccs2)CC1)c1ccc2c(c1)CCCC2,.,.,.,.,1,.
COc1ccc(-c2cc(=Nc3ccc(C)cc3)c3ccccc3o2)cc1,10,0,-7,-19,10,0
O=C(NC(c1ccccc1)c1ccccc1)N1CCC(n2ccnn2)C1 (centres undefined),.,.,.,.,-14,.
COc1cc(NC(=O)c2scc(-c3cccc(C)c3)c2-n2cccc2)cc(OC)c1OC,.,.,.,.,-4,.
C=CCNc1nc(-c2ccccn2)nnc1-c1ccccc1,-53,0,21,8,-9,-1
Cc1cccc(C2C3=C(Nc4[nH]n(-c5ccccc5)c(=O)c42)c2ccccc2C3=O)c1 (centres undefined),-7,22*,-8,.,16,.
CCCCCCCCCCCCCCCC[n+]1ccc(C(N)=O)cc1,-12,22*,6,4,0,2
Nc1ccc(N=Nc2ccc(N)cc2)cc1,-12,-2,-19,9,15,-3
O=S(=O)(Cc1ccc(F)cc1)Nc1ccc2c(c1)CN(S(=O)(=O)c1ccccc1)CC2,.,.,.,.,3,.
COc1cccc2sc(N3CCN(C(=O)c4ccc5c(c4)CCCC5)CC3)nc12,.,.,.,.,-1,.
COc1ccc(C(=O)N/N=C(\C)c2ccc3c(c2)C2C=CCC2C(c2ccccc2)N3)cc1 (centres undefined),3,-3,.,-2,.,3
N#CC1=C(N)C2=C(N3CCCCC3)CCCC2C1(C#N)C#N (centres undefined),-1,46*,.,8,1,1
COc1ccc(NC(=S)c2ccc3ccccc3n2)cc1,-25,-1,.,-11,44*,0
c1ccc(Nc2cccc(Nc3ccccc3)c2)cc1,-60,2,-5,8,66*,0
COc1cnc(-c2ccccn2)nc1Oc1cc(Cl)cc(Cl)c1,.,.,.,.,63*,.
O=[N+]([O-])c1ccc(NNC(=S)NC2CCS(=O)(=O)C2)c([N+](=O)[O-])c1 (centres undefined),.,.,.,.,51*,.
CCOC(=O)c1c(NC(=O)c2ccc(Oc3ccccc3)cc2)sc(C)c1C,.,.,.,.,0,.
O=S(=O)(c1ccc(Oc2ccccc2Cl)cc1)N1CCOCC1,.,.,.,.,-13,.
SMILES,PrP UTR inh,FadD28 binding,PrPC TRFRET,Rv3671c inh,SSB-PriA inh,UGM FP inh
CC(=NNC(=O)c1cc(C)nc2ccccc12)c1ccccn1,.,.,.,.,94*,.
O=C(CSc1ccc(Cl)cc1)Nc1nnc(-c2ccccn2)o1,.,.,.,.,35*,.
CCOC(=O)c1ccc(NC(=O)c2cn(C)nc2OC)cc1,.,.,.,.,-5,.
COC(=O)c1ccc(Oc2nc(C)cc(Oc3ccccc3)n2)cc1,-27,0,7,-1,-32,-1
Cc1cc(-n2ccn3c(=O)n(CC(=O)Nc4cccc(F)c4)nc3c2=O)ccc1Br,.,.,.,.,2,.
CCCN1CCCc2cc(CCNC(=O)COc3ccc(F)cc3)ccc21,.,.,.,.,78*,.
Cc1ccc(S(=O)(=O)N2CCOCC2)cc1NC(=O)CNCc1ccccc1Cl,-4,-2,2,.,-7,.
COc1cc2c(cc1OC)CN1CCc3cc(OC)c(OC)cc3C1C2 (centres undefined),.,-3,-16,.,.,.
N#CC(c1cccc(Cl)c1)c1ccc2c(C(F)(F)F)cc(C(F)(F)F)nc2n1 (centres undefined),0,0,-3,-3,51*,.
Cc1nc2scc(C)n2c(=O)c1NC(=O)c1ccc(S(N)(=O)=O)cc1,.,.,.,.,-5,.
OCCCc1cnc2ncnn2c1,.,.,.,.,-10,.
Cc1ccc(NC(=O)COC(=O)CCc2c[nH]c3ccccc23)cc1[N+](=O)[O-],-20,0,-18,2,40*,2
CCOc1cc(C(=O)Nc2ccc(Cl)c3ncsc23)cc(OCC)c1OCC,.,.,.,.,-8,.
C=CCSc1nsc(NC(=O)Nc2ccc(F)cc2)n1,-11,-3,37*,-69,-8,2
COC(=O)C1=NN(c2ccc(OC)cc2)C2C(=O)N(c3ccccc3OC)C(=O)C12 (centres undefined),.,-1,4,0,-16,1
OCCN(Cc1ccccc1)Cc1ncccc1O,-3,-3,5,.,-2,.
CC(=O)OC1C(OC(C)=O)C2C(C)CC3OC(=O)C(C)C3CC2(C)C1OC(C)=O (centres undefined),.,-1,4,.,.,.
COc1cccc2c1C(=N)c1c(O)c3c(c(O)c1C2=O)CC(O)(C(C)=O)CC3OC1CC(N)C(O)C(C)O1 (centres undefined),22,6,.,.,85*,.
CCOc1ccc(NC(=O)CC(C)S(=O)(=O)c2ccc3c(c2)NC(=O)CO3)cc1 (centres undefined),-25,-3,-1,-2,-15,0
Cc1ccc(O)c(Nc2c3ccccc3nc3ccccc23)c1,-5,-1,3,-6,61*,0
O=C(Nc1ccc(-c2ccc3nnc(-c4ccccn4)n3n2)cc1)c1cccc(F)c1,.,.,.,.,40*,.
Oc1ccc(C=Nc2cccc3ncccc23)c(O)c1,-11,-2,-4,-10,96*,1
COc1nn(C)cc1C(=O)NCC1CCN(S(C)(=O)=O)CC1,.,.,.,.,-21,.
CC(=O)NCCc1nc2ccccc2n1Cc1ccccc1,-11,0,-2,7,97*,-5
Cc1csc(N/N=C/c2ccc(O)c([N+](=O)[O-])c2)n1,-21,9.3*,-10,15,.,2
SMILES,PrP UTR inh,FadD28 binding,PrPC TRFRET,Rv3671c inh,SSB-PriA inh,UGM FP inh
CCOc1ccc(N=c2cc(-c3ccc(OC)cc3)oc3ccccc23)cc1,-4,0,-5,7,39*,4
O=C(CSc1nc(O)cc(=O)n1-c1ccccc1)Nc1nc2ccccc2s1,-5,13*,2,-98,0,4
CCN(CC)C1=CC2=CC(=C(C#N)C#N)CCC2CC1 (centres undefined),-12,1,-28,4,-10,-1
O=S(=O)(Nc1ncccn1)c1ccc(NC(=S)Nc2ccccc2)cc1,6,-2,4,2,-3,0
O=C(Nc1cnoc1)C1c2ccccc2Oc2ccccc21,.,.,.,.,4,.
COc1cccc(NC(=O)CSc2nc3sc4c(c3c(=O)n2-c2ccccc2)CCC4)c1,.,.,.,.,0,.
CCc1cccc(NC(=O)Cn2cnc3c([nH]c4ccccc43)c2=O)c1,.,.,.,.,-8,.
CC(=O)CCC1C2C(O)C(C(C)C)C(OC(=O)/C=C/c3ccccc3)CC12C (centres undefined),-44,-9,5,-8,-3,0
Cc1ccc(O)c(N=Nc2ccc(S(=O)(=O)N3CCOCC3)cc2)c1,-39,-1,-24,4,39*,0
COc1ccc(CCNc2nccn(-c3cccc(Cl)c3C)c2=O)cc1OC,.,.,.,.,32*,.
CSc1ccc(/C=N/Nc2cccc(C(=O)O)c2)cc1,39,13*,.,.,.,.
O=S1(=O)N=C(NN=Cc2cccs2)c2ccccc21,.,.,.,.,55*,.

# Compound activity as filed in PubChem BioAssay.
